Reference: PubChem BioAssay (NCI)
The panel holds about 83,000 compounds, 20% with a hit somewhere; the sample as a whole holds those more often.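 Cells were grown in 96-well plates and exposed to the test compound at a single concentration for 48 hours; results are reported as percent growth, with values below 10 considered active.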 Unmarked numbers belong to inactive results. Activity calls are given as the source filed them.

Tests used:
Experiment in all cases: NCI-60 one-dose screen, 48 h (100 = growth as untreated, 0 = no growth, -100 = all killed)
[1] = tested on: SK-MEL-2 melanoma; conditions: 10 µM unless noted
[2] = tested on: EKVX NSCLC; conditions: 10 µM
[3] = tested on: SN12C renal; conditions: 10 µM unless noted
[4] = tested on: UO-31 renal; conditions: 10 µM unless noted
[5] = tested on: TK-10 renal; conditions: 10 µM unless noted
[6] = tested on: ACHN renal; conditions: 10 µM unless noted
[7] = tested on: CAKI-1 renal; conditions: 10 µM unless noted
[8] = tested on: A498 renal; conditions: 10 µM unless noted
[9] = tested on: CCRF-CEM leukemia; conditions: 10 µM
[10] = tested on: MOLT-4 leukemia; conditions: 10 µM unless noted

SMILES	growth [1]	growth [2]	growth [3]	growth [4]	growth [5]	growth [6]	growth [7]	growth [8]	growth [9]	growth [10]
c1ccc(Nc2ccccn2)cc1	102%	108%	94.6%	88%	95.5%	106%	101%	122%	85%	84%
NCCCOc1cc(Cl)ccc1NC(=O)c1cc2ccccc2cc1OCCCN	-93.9% (active)	-16.1% (active)	19.7%	25%	-97.4% (active)	-79% (active)	59%	2.33% (active)		-52.3% (active)
N#Cc1c(N)nc(Nc2nc3ccccc3[nH]2)nc1-c1ccc(Cl)cc1	114%	109%	111%	82.8%	109%	101%	86.9%		95.9%	84.7%
c1ccc(Nc2ncc3c(n2)-c2cccn2CC3)cc1	101%	66.2%	85.7%	49.1%	90.8%	74.4%	72.4%		102%	99.4%
COc1cccc2c1nc1cccc(OC)c1[n+]2[O-]	35.6%	57.8%	43.7%	-0.522% (active)	75.8%	2.52% (active)	52.8%	65.4%	3.09% (active)	-1.14% (active)
CC(=O)/C(=C/c1ccc(-c2ccccc2)cc1)C(=O)c1ccccc1	99.1%	100%	92.7%	76.3%	103%	88.3%	91.3%	96.5%	38.6%	5.31% (active)
N=C(N)c1ccc(-c2ccc(-c3cc(Cl)cc(Cl)c3)s2)cc1	-46.1% (active)	-72% (active)	-77% (active)	-77.5% (active)	-74.8% (active)	-94.4% (active)	-90.2% (active)	-94.6% (active)	-67.1% (active)	-50.3% (active)
C=C[C@]1(C)C=C2C(=O)[C@@]3(O)OC[C@@]4(CCCC(C)(C)C43O)C2(O)C(O)C1 (stereo partly drawn)	-0.387% (active)	91.2%	93.2%	33.8%	-68.2% (active)	3.59% (active)	10.8%	99.4%		78%
CCCC(=O)NNc1[nH]c(-c2cc(OC)c(OC)c(OC)c2)cc1C(=O)OCC	103%	103%	108%	88.7%	74.1%	81%	73.1%	120%	9.44% (active)	1.13% (active)
COc1ccc2c(N)ncc(C#Cc3cc(C(=O)Nc4ccc(CN5CCN(C)CC5)c(C(F)(F)F)c4)cnc3C)c2c1	-15.4% (active)	-1.21% (active)	-45.4% (active)	-45.1% (active)	-60.2% (active)	-78.5% (active)	39.9%	15.4%	-25.4% (active)	-36.6% (active)
Cc1ccc2c(c1)C(=O)CCS2	119%	100%	101%	83.8%	90.8%	107%	99%	82.8%	109%	118%
O=C(O)c1occ(Cl)c1Cl	120%	100%	109%	97%	111%	109%	104%	90.4%	105%	111%
COC(=O)[C@@H]1[C@H](O)[C@H](C)[C@H](O)[C@H](C)/C=C\C=C(C)C(=O)Nc2c(C)c(OC(C)=O)c3c(c2O)C(=O)C(C)=C2OCOC(=C23)C(C)=C[C@@](C)(O)[C@H](O)[C@@H](C)[C@H]1OC(C)=O	8.13% (active)	112%	112%	101%	73.5%	122%	116%		99.3%	87.6%
COc1ccc(-c2nc(Nc3nc4ccccc4[nH]3)nc(N)c2C#N)cc1	97.6%	92.4%	90.8%	72.9%	95.9%	96.6%	93.3%	119%	95.4%	95%
Brc1c(-c2ccncc2)nc2n1CCS2	92.7%	110%	91.7%	94.5%	97.5%	87.7%	90.2%	77.6%	-8.76% (active)	87.3%
CCC(C)C1NC(=O)C(CC(C)C)NC(=O)C(C)NC(=O)C(C(C)C)NC(=O)C(CCCCN)NC(=O)C(CC(C)C)NC(=O)C(C(C)C)NC(=O)[C@H](C)NC(=O)C(C(C)CC)NC(=O)C(CCCN=C(N)N)NC(=O)C(CCCCN)NC(=O)C(CCCN=C(N)N)NC(=O)C(CCCCN)NC(=O)C([C@H](C)CC)NC(=O)C(CCCCN)NC1=O (stereo partly drawn)	37.3%	15.3%	10.9%	21.8%	20.2%	3.41% (active)	8.2% (active)	20.8%	8.98% (active)	-6.28% (active)
C=CC1CN2CCC1CC2C(O)c1ccnc2ccc(OC)cc12 (stereo not drawn)	2.09% (active)	102%	98.7%	60.2%	108%	97.9%	103%	108%	106%	106%
O=C1/C(=N\c2cc(=O)[nH]n2S(=O)(=O)c2ccccc2)Nc2ccccc21	102%	101%	98.2%	70.8%	123%	94.7%	84.8%		98.4%	102%
CCCCCc1ccnc(CC(=O)c2ccc(OC)cc2)c1	98.2%	92.5%	91.8%	79.6%	82%	93.2%	104%		87.8%	98.7%
CC(=O)Nc1nc(C)c(C(=O)N/N=C/N2CCOCC2)s1	34.1%	122%	105%	89%	103%	104%	140%	110%	76.3%	188%
C/C(=N\Nc1cccc(Cl)n1)c1ccccn1	21%	5.56% (active)	13.6%	-1.99% (active)	22.7%	6.24% (active)	12.7%	-1.3% (active)	6.2% (active)	4.01% (active)
C=C(NC(=O)[C@H](C(C)C)N(C)c1cccc2[nH]ccc12)C(=O)OC	104%	93.8%	101%	80.1%	94.2%	101%	92.6%	94.4%	87.1%	107%
CCc1c(C)c2ccc(OCC(=O)N=Nc3c(O)[nH]c4ccccc34)c(C)c2oc1=O	32.9%	88.9%	-43% (active)	64.8%	61.3%	82.2%		56.9%	10.3%	8.66% (active)
O=C(/C=C1\C(=O)N(Cc2ccccc2)c2ccccc21)c1ccc(OCCN2CCCCC2)cc1	88.6%	64.2%	0.718% (active)	-25.9% (active)	40.3%	-25.4% (active)		68.4%	1.17% (active)	9.65% (active)
O=C(Nc1cccc(Cn2c(=O)[nH]c3ccc(Oc4ncccn4)cc3c2=O)c1)c1cccc(F)c1	74.3%	78.6%	78%	58.9%	81%	80.9%	89%		75.7%	54.7%
CCC(C)(C)c1ccc(OCCCCCCN2CCN(c3ccc(C)c(Cl)c3)CC2)cc1	104%	83%	92.3%	64.5%	110%	91.3%	77.7%		-43.1% (active)	98.3%
O=C(C(=O)N1CCOCC1)c1ccc(O[C@H]2O[C@H](CO)[C@@H](O)[C@H](O)[C@@H]2O)cc1	107%	116%	101%	91.5%	103%	95%	100%		109%	103%
